# Gal4-VP16 FLuc: VP16 counterscreen qHTS for inhibitors of ROR gamma transcriptional activity | Drosophila S2 Gal4-VP16 UAS-luciferase, luminescence, 20 h | Potency, µM (doses to about 53.6 µM), for inactives: at the highest dose activity, negative = inhibition, most hits filed as inhibitors | hit rate 3.5% among 310,000 | AID 2546, 2010;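 further: Gal4-VP16 expression switched on by copper sulfate through the metallothionein promoter; nearly all actives have a fitted effect of over 50% in size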
# TDP1 cell noCPT: qHTS for Inhibitors of human tyrosyl-DNA phosphodiesterase 1 (TDP1): qHTS in cells in absence of CPT; AID 686978, 2013; hit rate 15% among 420,000; DT40 Tdp1-/- hTDP1 cells, no CPT, ATP luminescence, 48 h; Potency, µM (top dose mostly 46.2 µM), for the others: at the top dose activity change, negative = growth inhibition, actives largely listed as inhibitors; further: nearly all actives have a fitted effect of over 55% in size
#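 Stably hTDP1-transfected Tdp1-null chicken DT40 cells were treated with library compounds minus camptothecin and grown for at least 48 hr at 37 °C, after which cellular ATP was quantified by luminescence.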
# 12-LOX inh: Primary qHTS assay for inhibitors of human arachidonate 12S-lipoxygenase (ALOX12): Round 2. purified 12hLO, xylenol orange hydroperoxide absorbance. AID 1671190, 2021. Polyunsaturated fatty acid lipoxygenase ALOX12 (Homo sapiens), P18054. hit rate 1.1% among 580,000. Potency, µM (highest dose often 108 µM), without a hit: at the top dose activity change, negative = inhibition, most hits filed as inhibitors
# Target sequence (P18054 whole entry, looked up): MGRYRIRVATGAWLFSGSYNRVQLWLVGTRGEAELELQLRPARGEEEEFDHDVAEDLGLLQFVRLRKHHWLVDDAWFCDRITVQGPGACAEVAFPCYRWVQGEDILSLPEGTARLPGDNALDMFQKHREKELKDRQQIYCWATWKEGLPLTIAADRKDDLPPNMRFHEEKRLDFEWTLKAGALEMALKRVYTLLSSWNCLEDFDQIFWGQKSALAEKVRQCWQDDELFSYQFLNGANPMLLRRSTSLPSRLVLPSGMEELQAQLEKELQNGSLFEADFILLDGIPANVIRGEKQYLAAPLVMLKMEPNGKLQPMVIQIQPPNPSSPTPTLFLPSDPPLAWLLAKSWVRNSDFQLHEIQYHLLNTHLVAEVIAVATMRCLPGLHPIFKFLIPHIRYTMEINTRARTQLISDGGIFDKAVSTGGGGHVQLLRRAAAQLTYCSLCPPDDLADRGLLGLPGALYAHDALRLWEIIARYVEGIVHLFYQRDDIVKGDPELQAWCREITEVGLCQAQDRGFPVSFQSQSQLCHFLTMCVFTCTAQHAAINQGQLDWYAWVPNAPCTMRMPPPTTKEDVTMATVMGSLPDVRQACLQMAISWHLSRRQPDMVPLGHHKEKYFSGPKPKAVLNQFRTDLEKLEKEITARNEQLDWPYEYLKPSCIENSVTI
#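 Hydroperoxide product was detected by ferrous iron/xylenol orange as the 573 to 405 nm absorbance ratio. Arachidonic acid at 40 uM (final) was turned over for 30 min at room temperature by 150 nM human 12hLO, pH 7.0 Hepes buffer, after 15 min compound preincubation.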
# RORg inh: qHTS for inhibitors of ROR gamma transcriptional activity | Drosophila S2 Gal4-RORgamma UAS-luciferase reporter, 20 h | Potency, µM (series often up to 53.6 µM), for the others: top-dose activity change, negative = inhibition, hits mostly inhibitors | hit rate 5.4% among 310,000 | AID 2551, 2010; further: nearly all actives have a fitted effect of over 60% in size
#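 Luminescence from a UAS-regulated Photinus luciferase reporter in stably transfected Drosophila Schneider cells is measured; decreased signal marks ROR gamma inhibition. Fusion expression is induced by 700 uM copper sulfate for 20 hr.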
# TDP1 cell CPT: qHTS for Inhibitors of human tyrosyl-DNA phosphodiesterase 1 (TDP1): qHTS in cells in presence of CPT. chicken DT40 Tdp1-/-;hTDP1 cells + 20 nM CPT, ATP luminescence, 48 h. Potency, µM (top dose mostly 46.2 µM), inactives show at the top dose activity change, negative = growth inhibition, hits mostly inhibitors. hit rate 12% among 420,000; further: nearly all actives have a fitted effect of over 55% in size
#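 Chicken DT40 Tdp1-/- cells stably complemented with human TDP1 were seeded at 400 cells/well in medium containing 20 nM camptothecin, exposed to pin-transferred compounds, and grown at 37 °C for at least 48 hr. Viability was read as ATP luminescence.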
# ELG1 DNA repair: qHTS screen for small molecules that inhibit ELG1-dependent DNA repair in human embryonic kidney (HEK293T) cells expressing luciferase-tagged ELG1. HEK293T ELG1-luciferase reporter, luminescence, 16 h; DNA damage induced by 5-fluorouridine. hit rate 2.3% among 330,000. Potency, µM (highest dose often 46.1 µM), for the others: top-dose activity change, negative = inhibition, actives largely listed as inhibitors; further: nearly all actives have a fitted effect of over 55% in size
#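 5-Fluorouridine DNA damage + compound/DMSO, 2,000 cells/well, 16 h, 37 °C/5% CO2. ONE-Glo, 30 min RT, luminescence. Readout = decrease in reporter signal.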
# Numbers without * were called inactive; ? = inconclusive; . = no result shown; [ ] = another dose, or the depositor's remark. The list is not random: actives were taken first. Their share in the collection is about 15%. The call rests on the fitted dose curve; in most records, active means well fitted curve in the direction sought with a large enough effect; inconclusive means small, poorly fitted or top-dose-only effect, or another doubt; inactive means no such curve, though single readings can be large; an effect the other way counts as inactive or inconclusive. On the % scale 0 is the no-effect control and ±100 the full control effect; potency means the concentration at half of the fitted maximal effect.
SMILES,Gal4-VP16 FLuc,TDP1 cell noCPT,12-LOX inh,RORg inh,TDP1 cell CPT,ELG1 DNA repair
CCc1ccc(NC(=O)CSc2nc(=O)n(Cc3cccnc3)c3c2CCC3)cc1,.,16µM*,-25%,.,?,.
CCOc1ccc(/C=C/C2=CC(C)(C)NC(=S)N2)cc1,2.2µM*,?,40µM*,0.71µM*,15µM*,?
N#Cc1ccnc(Sc2ccc(F)cc2)c1,.,.,53%,.,.,.
CCOC(=O)c1c(NC(=O)c2ccccc2Cl)sc2c1CCCC2,.,?,-22%,.,?,.
N#CC(c1ccnc(NCCc2cccnc2)n1)c1nc2ccccc2s1 (configuration not stated),.,.,-39%[57.4 µM],.,.,.
O=C(Cc1ccc(F)cc1)NCCNC(=O)c1cc(=O)[nH]c2ccccc12,.,.,-20%,.,.,.
Cc1cc(Nc2cc(F)ccc2C)nc(-n2nc(C)cc2C)n1,.,5.2µM*,-20%,.,5.2µM*,.
O=C(/C=C/c1ccc(Br)o1)NC(c1ccccc1)c1ccccc1,0%,?,?,9%,9.2µM*,1%
Cc1nc2c(c(-c3ccc(O)cc3)n1)CN(Cc1ccccn1)CC2,.,.,78%[176 µM],.,.,.
COc1ccc2nc(NC(=O)c3ccoc3C)sc2c1,?,?,-1%,?,?,?
Cc1cccc(NC(=O)c2ccc3c(c2)CCC3)c1,.,.,3%,.,.,.
OC1(CN2CCC(c3cc(Cc4ccccc4)[nH]n3)CC2)CNCCOC1 (configuration not stated),.,.,8%,.,.,.
Cc1cccc2c1NC(=O)C21N2CCCC2C(C(=O)c2ccc3ccccc3c2)C12C(=O)Nc1ccccc12 (configuration not stated),4%,26µM*,.,-14%,?,-4%
O=C(CN1C(=O)c2ccccc2S1(=O)=O)c1ccccc1Cl,?,.,8%,8.9µM*,.,?
O=C(NCCc1ccccc1)c1ccc(CSc2nc3ccncc3n2Cc2ccccc2F)cc1,.,?,-10%,.,15µM*,.
NS(=O)(=O)c1ccc(N/N=C/c2cccs2)c([N+](=O)[O-])c1,.,.,-56%,.,.,.
C/C(=N\NC(=S)NCc1ccccc1)c1ccco1,7.1µM*,?,?,1.8µM*,?,?
N#CC1=C2Sc3ccccc3N2CCCC1=O,11%,-2%,-12%,0%,1%,?
CCOc1ccc(C(=O)Nc2ccc(-n3nncc3-c3ccc(OC)cc3)cc2)cc1,.,?,5%,.,?,.
CC1CCN(S(=O)(=O)c2ccc3c(c2)C(C)(C)C(=O)N3CC(=O)NCc2ccco2)CC1,.,.,-15%,.,.,.
O=C(C[C@H]1C[C@H](C(=O)N2CCCCC2)[C@@]2(CCc3ccccc3)c3[nH]c4ccc(Cl)cc4c3CCN2C1=O)NCc1ccco1,.,8.2µM*,?,.,7.3µM*,-4%
COC(=O)c1sccc1S(=O)(=O)N(CC(=O)Nc1cccc(C)c1C)c1ccc(C)c(C)c1,.,23µM*,-10%,.,21µM*,.
Cc1oc(-c2ccccc2NS(C)(=O)=O)nc1CN(C)Cc1ccc(Cl)cc1,.,21µM*,-2%,.,-5%[9.04 µM],.
O=C(CCn1c(=S)[nH]c2cc3c(cc2c1=O)OCO3)N1CCc2ccccc2C1,-12%,.,10%,-13%,.,-16%
Cn1ccc2c(-c3cncc4ccccc34)cc3c(c21)C1CCC3C1 (configuration not stated),.,18µM*,-9%,.,?,.
SMILES,Gal4-VP16 FLuc,TDP1 cell noCPT,12-LOX inh,RORg inh,TDP1 cell CPT,ELG1 DNA repair
Cc1cccc(NC(=O)c2ccc(Cl)c(S(=O)(=O)N3CCc4ccccc43)c2)n1,.,?,4%,.,23µM*,?
COc1ccc(CNC(=O)c2ccc(Cl)c(S(=O)(=O)N3CCOCC3)c2)cc1OC,.,7.3µM*,.,.,9.2µM*,?
S=C(NCc1ccccc1Cl)NC1CCCC1,8.9µM*,?,?,6.3µM*,?,-14%
Cc1nc(CN2CCOc3cc([S+](=O)([O-])N(C)C)ccc3C2)cs1,.,.,99%[176 µM],.,.,.
CNc1ccc(OC(F)(F)Cl)cc1,.,.,-36%,.,.,.
COc1ccccc1-n1c(-c2ccccc2)n[nH]c1=S,?,2%,-30%,7.1µM*,22%,2%
Cc1ccc(NC(=O)COC(=O)c2ccc3c(c2)NC(=O)C2CCCN32)cc1 (configuration not stated),5%,?,?,15%,16µM*,-12%
Cc1cccc(C(=O)NC(=S)NNC(=O)COc2ccc(Cl)cc2)c1,?,?,35µM*,4µM*,?,6%
C/C(=N\Nc1nccnc1Cl)c1ccc(F)cc1,2.8µM*,0%,9%,5.6µM*,6%,?
CC(C)c1ccc(OCC(=O)NNC(=S)NC(=O)c2ccco2)c(Br)c1,6.3µM*,?,?,6.3µM*,?,3%
Cc1ccc(NC(=O)CCn2nc(-c3ccccc3)c3ccccc3c2=O)c(C)c1,.,?,-15%,.,21µM*,.

# High-throughput results: PubChem, National Center for Advancing Translational Sciences (NCATS)
